In paper PMC7819943, “Rice protein-binding microarrays: a tool to detect cis-acting elements near promoter regions in rice” one finds binding signal data, which are given here for 45 sequences.

The full ranking holds about 68,000 sequences; the median of “fluorescence intensity (a.u.)” is about 9,100, and the highest 2% start at about 16,000. This is one part of a sample in which the highest values are shown more often than they occur.

OsWRKY34, sequence (Q0JBA9 entry or part of it): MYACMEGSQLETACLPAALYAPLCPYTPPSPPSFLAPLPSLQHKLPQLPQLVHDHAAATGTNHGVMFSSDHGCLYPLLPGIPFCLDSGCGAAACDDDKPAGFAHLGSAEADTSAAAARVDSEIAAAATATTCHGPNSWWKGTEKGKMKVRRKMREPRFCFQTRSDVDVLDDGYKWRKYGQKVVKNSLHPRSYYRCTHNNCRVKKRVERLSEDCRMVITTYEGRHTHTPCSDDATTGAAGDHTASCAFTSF

This test has as its target OsWRKY34 (Oryza sativa, UniProt Q0JBA9 1-250). Briefly: protein-binding microarray (RPBM); PBS, 2% BSA, 51.3 ng/ul salmon testes DNA, 50 uM zinc acetate, 200 nM TF, 25 C, 1 h; high values mean tight binding. The settings on record: protein: recombinant; tags: N-terminal polyhistidine and DsRed monomer fusion (pET32a); label: CyDye5-dUTP incorporated in the synthesized complementary strand; 3' TTTTT single-stranded linker to array surface; dsDNA, one strand shown. The essentials:
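Polyhistidine-tagged DsRed fusions of transcription factors, joined at the N-terminus, were expressed in E. coli BL21-CodonPlus and isolated on Ni–NTA. They were incubated at 200 nM for 1 h at 25 °C on a custom Agilent array, double-stranded and BSA-blocked, in PBS with 2% BSA, salmon testes DNA and 50 µM zinc acetate. The binding signal is per-feature fluorescence intensity (arbitrary units) read on an Axon 4000B scanner after washing.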
Regarding “TAACACCCAACACTTACACTCTGGCATTTTGGAGGTCTTGCGGAGTCACCTAGTGCAG”, the binding signal is 8990 fluorescence intensity (a.u.).
For the sequence “AGTCAGTGGGTAAATTCTTTAAAAACTCCTATGTTTTTTCCGGAGTCACCTAGTGCAG”, the binding signal is 9550 fluorescence intensity (a.u.).
With “TGACACCGTTGACTTTTCGACCAATGTTTGACCATTCGTTCGGAGTCACCTAGTGCAG”, the binding signal is 24400 fluorescence intensity (a.u.).
Next, “CATGGCCTAGTTGGGGTGTTGCGTATGTAATTTATCTGTCCGGAGTCACCTAGTGCAG”: 8100 fluorescence intensity (a.u.); “CTTAGGGTCGGGAAGGGGAGAGGCGGTGGCGGGCGGCTGACGGAGTCACCTAGTGCAG”: 13400 fluorescence intensity (a.u.); “CGGGGTGGGAGCAGGGGTCGCGCGGCGGGGTGCGGCCATGCGGAGTCACCTAGTGCAG”: 10100 fluorescence intensity (a.u.).
Next, “TTCCTGCTCTGTCCGTGCTCGACTCAATTCATTGTCAACCCGGAGTCACCTAGTGCAG”: 8690 fluorescence intensity (a.u.).
On to “TACTCCCTCCGTTTCAAATGACACCATTGACTTTTTAGCACGGAGTCACCTAGTGCAG”, for which the binding signal is 9430 fluorescence intensity (a.u.).
For “GTCATCCTCTCCATCCCCTCGTCGTCGTCCGCTCGCCTCTCGGAGTCACCTAGTGCAG”, the binding signal is 8250 fluorescence intensity (a.u.).
Turning to “ATGACCGGCCACCACCATTGCCACCGGCCGATCTCCTCTTCGGAGTCACCTAGTGCAG”, the binding signal is 9360 fluorescence intensity (a.u.).
In the case of “TAACGCCGTTTACCTTTTAACAAACGTTTTACCTTTCGTTCGGAGTCACCTAGTGCAG”, the binding signal is 10400 fluorescence intensity (a.u.).
Next, “TATATATATATATATATATATATTCACAAATTATTTTTCACGGAGTCACCTAGTGCAG”: 23500 fluorescence intensity (a.u.); “TGGATTTAGGATGTTACTTTGATTTGGGGATTTGGGGTTTCGGAGTCACCTAGTGCAG”: 17200 fluorescence intensity (a.u.).
The figure for “TTGACTTTTTAACCAACGTTTGACTATTCGTCTTATTCAACGGAGTCACCTAGTGCAG” is 10100 fluorescence intensity (a.u.); for “CTCTGTAATATATCATTATGACTGCTAATTCGTCTATTTTCGGAGTCACCTAGTGCAG” it is 8080 fluorescence intensity (a.u.).
Next, “GGGCGGGTTTGGATTTTTATTTGGTTTTCCTATGGAGTCCCGGAGTCACCTAGTGCAG”: 17800 fluorescence intensity (a.u.).
For “CCTAAATGTTTGACACCGTTGACTTTTTTAAACATATTTGCGGAGTCACCTAGTGCAG”, the binding signal is 33000 fluorescence intensity (a.u.).
The figure for “CATTGACTTTTTCTCACATATTTGTCCATTCGTCTTATTACGGAGTCACCTAGTGCAG” is 16100 fluorescence intensity (a.u.); for “CTGCTCTAACTGAAGTGCCAGGTGACTTGCTTGGTTGGTTCGGAGTCACCTAGTGCAG” it is 18300 fluorescence intensity (a.u.); for “AACCCACCTGCACGCACCGTCCTTACCTCTGTTCGATTGACGGAGTCACCTAGTGCAG” it is 16800 fluorescence intensity (a.u.).
For the sequence “TATCCGTTCGCGTCCCCGCCCTCGCTTCGCCGCGGCAATGCGGAGTCACCTAGTGCAG”, the binding signal is 9720 fluorescence intensity (a.u.).
Next, “AGTTTTTCTAGTCCTTCTTAATGCATGTGTCACCTTCTAACGGAGTCACCTAGTGCAG”: 10300 fluorescence intensity (a.u.); “AGGGTTTTTTTTGTCACTTTCGTTGTCAGTTTCTTTTTTCCGGAGTCACCTAGTGCAG”: 14100 fluorescence intensity (a.u.).
Next, “TCTTTTGTATAGCACTGTACCGTATACAACACTGAATACACGGAGTCACCTAGTGCAG”: 8080 fluorescence intensity (a.u.).
With “CTCGGGAGAGGGGAGGCGTAGATTCTTCTGTTGCTTCAGTCGGAGTCACCTAGTGCAG”, the binding signal is 10300 fluorescence intensity (a.u.).
“TCATGGGCGGGTTGAGCAATGTTTCTTGTGATTAGTCTCACGGAGTCACCTAGTGCAG”: the binding signal is 16300 fluorescence intensity (a.u.).
For “TATCCGGTTTTCTGGTTGAGGGGTATGAATTAGATTCGACCGGAGTCACCTAGTGCAG”, the binding signal was 10200 fluorescence intensity (a.u.).
On to “GGCCATGCTTGAATCTCTCGCCTGACATTCAGACTTCAGACGGAGTCACCTAGTGCAG”, for which the binding signal is 8390 fluorescence intensity (a.u.).
On to “GGGAGGGAGGGTGGCTGTAGTGTGCTAATCACAAATAATTCGGAGTCACCTAGTGCAG”, for which the binding signal is 20500 fluorescence intensity (a.u.).
The figure for “GCAACTGCACATGTGCTTATTTAGTTTCTGCATTGGTCAACGGAGTCACCTAGTGCAG” is 12200 fluorescence intensity (a.u.).
The figure for “TTTCGATTGTTGTTTATTTTCCAGCATTAGTTTTTAAATCCGGAGTCACCTAGTGCAG” is 8320 fluorescence intensity (a.u.).
The figure for “TCACGGCCCCGCCGACCTCACGTCACCTTTTGTTGCGAGTCGGAGTCACCTAGTGCAG” is 8110 fluorescence intensity (a.u.).
For “GCGGCGGTGGGGATGGGGATAGGGCGGCGGCGGCGGATGGCGGAGTCACCTAGTGCAG”, the binding signal was 13600 fluorescence intensity (a.u.).
As for “GCAAGGTGTACCCGCAGTTCTCACGGTTACCACCATTTTCCGGAGTCACCTAGTGCAG”, the binding signal is 8430 fluorescence intensity (a.u.).
Next, “GTTGACGGGGTTTGTGAGGTGTGGCGGTGACTTGGAAAGACGGAGTCACCTAGTGCAG”: 10100 fluorescence intensity (a.u.).
Take “CCCTTGACAGCACAGAGGCAACAGCAAAACACACTCTCATCGGAGTCACCTAGTGCAG”: the binding signal was 8580 fluorescence intensity (a.u.).
Regarding “GTTCCTGATATGTTTTTTTGTTGGTTGCAGGATGGCAAGACGGAGTCACCTAGTGCAG”, the binding signal was 8880 fluorescence intensity (a.u.).
The figure for “CCGCGGCCCAATAGCTCTTAGCCCATTGCCATCCGCCATCCGGAGTCACCTAGTGCAG” is 9820 fluorescence intensity (a.u.); for “TTTAATGTATGGTGCCGTTGACTTTTTTTATCAATATTTGCGGAGTCACCTAGTGCAG” it is 41200 fluorescence intensity (a.u.).
In the case of “TTTAGCACGTATTTGACCGTTCGTCTTATTCAAAAACTTTCGGAGTCACCTAGTGCAG”, the binding signal was 8790 fluorescence intensity (a.u.).
The figure for “GTTGTTTGTTTGAGACTCTGTTCCTTTTGGCTTGGTTTTCCGGAGTCACCTAGTGCAG” is 12700 fluorescence intensity (a.u.); for “GCCAGTTAGGGACCTAGGGACTTGGGTTGGGCGGGAACTTCGGAGTCACCTAGTGCAG” it is 14100 fluorescence intensity (a.u.).
As for “ATCTGGTCTGCAGGTATTTTCTTTGTATTGTATATTTCTACGGAGTCACCTAGTGCAG”, the binding signal is 10000 fluorescence intensity (a.u.).
On to “ATTTCTAGTCATGCCCGATAACCACTCCGGCACGACCACGCGGAGTCACCTAGTGCAG”, for which the binding signal is 8150 fluorescence intensity (a.u.).
The figure for “GATCTCTCTCTCATCAGGACCCCGGCCTTAAGTTGTTTCTCGGAGTCACCTAGTGCAG” is 9120 fluorescence intensity (a.u.).
